Bioassay records from PubChem BioAssay.
This is a sample that favours compounds with a hit; in the whole collection about 4% have one here.
FBA Mtb inh = Mtb FBA enzyme inhibitors, primary screen, biochemical, fluorescence, strain H37Rv; Fructose-bisphosphate aldolase (Mycobacterium tuberculosis (strain ATCC 25618 / H37Rv)), …; purified M. tuberculosis FBA, fluorescence read-out; inhibition, % at 1 µM; 360,000 compounds, 2.3% hits; AID 588726, 2011; in the data active means inhibition above about 27%
Target sequence (P9WQA3 whole entry, looked up): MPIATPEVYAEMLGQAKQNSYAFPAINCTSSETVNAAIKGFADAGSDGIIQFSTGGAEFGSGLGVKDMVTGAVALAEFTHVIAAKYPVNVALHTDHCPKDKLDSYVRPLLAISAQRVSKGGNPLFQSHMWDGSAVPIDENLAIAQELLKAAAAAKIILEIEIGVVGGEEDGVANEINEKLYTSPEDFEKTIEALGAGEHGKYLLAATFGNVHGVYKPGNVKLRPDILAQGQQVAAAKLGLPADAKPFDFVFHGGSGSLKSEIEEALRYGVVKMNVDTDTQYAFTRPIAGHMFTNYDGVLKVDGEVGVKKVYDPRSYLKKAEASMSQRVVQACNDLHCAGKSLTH
MazEF act = activators of E. coli MazEF toxin-antitoxin RNase, primary screen, biochemical, fluorescence, uHTS; AID 504720, 2011; FAM/BHQ RNA-DNA oligo cleavage fluorescence, 5 h; Endoribonuclease toxin MazF (Escherichia coli (strain K12)), P0AE70; activation, % at 20 µM; 350,000 compounds, 0.32% hits; in the data active means activation above about 50%
Target sequence (P0AE70 whole entry, looked up): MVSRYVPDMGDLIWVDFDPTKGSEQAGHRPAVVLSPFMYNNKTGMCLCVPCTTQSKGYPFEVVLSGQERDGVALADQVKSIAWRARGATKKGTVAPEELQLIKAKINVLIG
CCHF vOTU inh = CCHFV vOTU protease inhibitors, primary screen, biochemical, Pep-AMC substrate, fluorescence. 370,000 compounds, 0.55% hits. Crimean-Congo hemorrhagic fever virus L polyprotein viral ovarian tumor (vOTU) protease …. inhibition, % at 11.5 µM
GDH-TPI counter = GDH-TPI coupling enzyme inhibitors, primary screen, artefact control for M. tuberculosis FBA inhibitor project, biochemical, absorbance, full deck; GDH-TPI coupled enzyme counterscreen, NADH absorbance; inhibition, % at 4.8 µM; 360,000 compounds, 1.2% hits; AID 588335, 2011
Mtb betalactam = beta-lactam sensitization of Mtb H37Rv, H37Rv | M. tuberculosis H37Rv growth with meropenem, percent inhibition | inhibition, % at 25 µM | 330,000 compounds, 0.27% hits | AID 434955, 2010; call rule not given here;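 further: growth measured after seven days incubation then overnight dye step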
Numbers stand for hits; . = inactive; ? = inconclusive; / = no result given; + = active, no number. Unless noted, no stated cut-off is given here; in the data, active means inhibition above about 30%; inactive means the rest.

SMILES	FBA Mtb inh	MazEF act	CCHF vOTU inh	GDH-TPI counter	Mtb betalactam
O=[N+]([O-])c1ccc(-c2nc(Nc3cccc(O)c3)c3ccccc3n2)cc1	.	123.2	.	.	.
Cc1cc(N(C)Cc2ccccc2)nc2cc(O)ccc12	+	.	.	.	.
CC(=O)c1ccc(-c2nc3ccccc3n2C)o1	+	.	.	.	.
Cc1ccc(S(=O)(=O)Nc2nc3ccccc3nc2NCc2ccco2)cc1	.	.	.	32.0	.
O=c1[nH]c(/C=C\c2cccc(F)c2)nc(O)c1[N+](=O)[O-]	.	.	.	31	.
COc1c(C=O)c2c(c(OC)c1OC)-c1ccc(OC)c(=O)cc1C(NC(C)=O)CC2 (centres undefined)	.	.	.	32	/
C/C(=N\NS(=O)(=O)c1ccc([N+](=O)[O-])cc1)c1c[nH]c2ccccc12	.	52	.	.	.
CCN1CCN(C2=C(NS(=O)(=O)c3ccc(C)cc3)C(=O)c3ccccc3C2=O)CC1	.	.	44	.	.
O=C(COc1ccc(Br)cc1)NN1C(=O)c2ccccc2C1=O	.	442	.	.	.
CC(=O)Nc1cccc2c1Cc1ccccc1-2	.	.	/	.	.
COC(=O)[C@]12C[C@H](CC(=O)N3CCCC3)C(=O)N(Cc3ccccc3)C1=C[C@H](C(C)C)O[C@@H]2C1CC1	/	/	.	/	/
COC(=O)c1cc(C)ccc1OCc1ccc([N+](=O)[O-])cc1	.	.	.	.	.
CC(C)[C@H](NC(=O)c1ccco1)C(=O)N1CCC[C@H]1C(=O)NCc1ccccc1	/	/	.	/	/
CC[C@@]1(O)C(=O)OCc2c1cc1n(c2=O)Cc2cc3c(N)cccc3nc2-1	.	.	.	33	.
CCOC(=O)c1ccc(N2C(=O)CC(N3CCC(O)(c4ccc(Br)cc4)CC3)C2=O)cc1 (centres undefined)	.	.	.	.	.
COc1ccccc1C(=O)n1ccc2ccc(-c3ccc4ccn(Cc5ccccc5)c4c3)cc21	/	/	.	/	/
CCOC(=O)C1CCCN(C(=O)Cn2nc(C)n3c(cc4c(OC)cccc43)c2=O)C1 (centres undefined)	193	.	.	.	?
COc1ccccc1CN1C[C@@H]2C[C@@H](c3[nH]c4c(C)cccc4c3C)N3CCC[C@@]23C1=O	.	.	.	.	.
CCc1cc(=O)oc2c(C)c(OC(C)C(=O)N3CC[C@@]4(O)CCCC[C@H]4C3)ccc12 (some centres undefined)	.	.	.	.	.
N#Cc1c(C(F)(F)F)cc(-c2cccs2)nc1SCC(=O)O	.	.	.	37	.
CC1CCCC/C1=N\NS(=O)(=O)c1ccc(Br)cc1 (centres undefined)	.	78.3	.	.	.
N=c1oc2cc(O)ccc2cc1C(=O)Nc1nc2ccccc2s1	+	.	.	.	.
CCOC(=O)N1CCN(C(=O)c2cnn3c(C(F)F)cc(-c4ccc(C)cc4)nc23)CC1	.	.	.	.	.
CC(C)n1c(=O)c2ccccc2n1Cc1cn(CCc2c[nH]c3ccccc23)nn1	.	/	.	/	/
C/C(=N/NC(=O)CN1CCN(Cc2ccccc2Cl)CC1)c1cccc(O)c1	/	/	.	/	/
SMILES	FBA Mtb inh	MazEF act	CCHF vOTU inh	GDH-TPI counter	Mtb betalactam
Cn1c(/C(C#N)=C(\O)COc2ccc3ccccc3c2)nc2ccccc21	.	174	.	.	.
CCCOc1ccc2cc(-c3ccccn3)c(=O)oc2c1	+	.	.	.	.
O=[N+]([O-])c1ccc(N2CCCC2)c2ncccc12	.	101.4	.	.	.
COc1cc(OC)cc(C(=O)NC2CC(C)(C)NC(C)(C)C2)c1	+	.	.	.	.
Cc1cccc(-c2nnc(NC(=O)c3ccco3)s2)c1	.	.	.	34.3	.
Cc1cccc(NC(=O)Nc2c(-c3ccc(C(F)(F)F)cc3)nc3ncccn23)c1	/	/	.	/	/
CCCCCCCCN1C(=O)[C@H](CC(=O)NCCCOCCCC)C[C@@]2(C(=O)OC)CCCCC=C12	/	/	.	/	/
COc1cc(C=Cc2nnc3c4ccccc4cnn23)cc(OC)c1OC	.	.	.	54.7	/
O=C(Cn1cnc2ccccc2c1=O)N1CCN(Cc2ccc(F)cc2)CC1	/	/	.	/	/
CC1(C)CC(=O)c2sc(NC(=O)C3COc4ccccc4O3)nc2C1 (centres undefined)	.	.	.	34	.
Cc1ccc2nc3c(cc(C#N)c(=O)n3-c3nccs3)c(=O)n2c1	+	.	.	.	.
COc1cc2c3nnc(-c4ccc(F)cc4)c-3cn(Cc3ccc(F)cc3)c2cc1OC	.	118	.	.	.
CC(C)n1c(=O)c2ccccc2n1Cc1cn(Cc2ccccc2)nn1	115	/	.	/	/
CN1[C@@H](Cc2ccccc2)COc2cccc(N3CCSCC3)c2S1(=O)=O	/	/	.	/	/
CC(C)C[C@H]1COc2cccc(F)c2S(=O)(=O)N1Cc1cn(CCC2OCCO2)nn1	/	/	.	/	/
Cc1ccccc1C(=O)Nc1ccc(C(=O)N/N=C/c2ccc(O)cc2)cc1	.	.	.	33.8	.
COc1ccc(/C=N/NC(=O)c2ccncc2)cc1CSc1nc2ccccc2s1	.	.	.	30.9	.
Cc1ccc(-c2cc(-c3ccc(F)cc3)nc(N)c2C#N)o1	154.6	.	.	.	.
C=C(C)Cn1c2ccc(NC(=O)CCc3cccc(Cl)c3)cc2c(=O)n1C	+	/	.	.	/
COc1ccc(C)c(NC(=O)NCCc2cnc[nH]2)c1	.	.	.	.	.
O=C(CSc1nc2ccccc2o1)N/N=C/c1ccc(O)c(O)c1	.	.	.	54	.
C[C@@H]1COc2cc(N3CCSCC3)ccc2S(=O)(=O)N1C	/	/	.	/	/
CCOC(=O)C1=C(C)OC(N)=C(C#N)C12C(=O)N(C)c1ccccc12 (centres undefined)	.	62.8	.	.	.
O=C(NC1CC1c1ccccc1)N1CCC(c2nc3ccc(Cl)cc3[nH]2)CC1 (centres undefined)	/	/	.	/	/
CC(C)C[C@H](NC(=O)c1cc2cc(Cl)ccc2n1C)C(=O)N1CCC[C@H]1C(=O)O	.	.	.	.	.
SMILES	FBA Mtb inh	MazEF act	CCHF vOTU inh	GDH-TPI counter	Mtb betalactam
O=C1N/C(=C/c2ccco2)C(=O)N1Cc1ccccc1F	.	.	.	33.1	.
COc1ccc(C(N)c2csc(Nc3ccc(S(C)(=O)=O)cc3)n2)cc1 (centres undefined)	.	/	.	.	/
CCc1cc(=O)oc2c3c(cc(OCC(=O)NCCCC(=O)O)c12)OC(C)(C)CC3	+	.	.	.	.
O=S(=O)(N/N=C1/CCCc2ccccc21)c1ccc(Br)cc1	.	.	.	.	.
CN(Cc1cnc2nc(N)nc(N)c2n1)c1ccc(C(=O)NC(CCC(=O)O)C(=O)O)cc1 (centres undefined)	73.6	.	.	.	/
Cc1ccccc1-c1cc2nc(C)c(C)c(=O)n2[nH]1	.	.	.	.	.
COc1ccc(-c2cc(-c3nnc(SCC(=O)Nc4ccccc4-c4ccccc4)n3N)[nH]n2)cc1	/	/	.	/	/
